In PubChem BioAssay (NCI):
This is part of a sample that, as a whole, favours compounds with a hit. Of some 83,000 tested, about 20% had one in any assay.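 Treatment: one concentration, 48 hours, 96-well format. Scoring: percent growth, with anything below 10 considered active.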 The source made the active and inactive calls.

Tests used:
Test in all cases: NCI-60 one-dose screen, 48 h (100 = growth as untreated, 0 = no growth, -100 = all killed)
Settings in all cases: 10 µM unless noted
[1] = test system: SK-MEL-2 melanoma
[2] = test system: EKVX NSCLC
[3] = test system: SN12C renal
[4] = test system: UO-31 renal
[5] = test system: CAKI-1 renal
[6] = test system: A498 renal
[7] = test system: CCRF-CEM leukemia
[8] = test system: MOLT-4 leukemia
[9] = test system: SR leukemia
[10] = test system: RPMI-8226 leukemia
[11] = test system: OVCAR-5 ovarian
[12] = test system: OVCAR-4 ovarian
[13] = test system: SK-OV-3 ovarian
[14] = test system: IGROV1 ovarian
[15] = test system: OVCAR-3 ovarian
[16] = test system: HS 578T breast
[17] = test system: NCI/ADR-RES ovarian
[18] = test system: TK-10 renal
[19] = test system: ACHN renal
[20] = test system: OVCAR-8 ovarian

Measured: growth

N#CSCC1CC(O)(c2ccccc2)C(c2ccccc2)C(c2ccc(Cl)cc2)O1 (stereo not given)
inactive: [7] 10.2% | [13] 49.5%
active: [1] -42.7% | [2] -40% | [3] -91.9% | [4] -93.1% | [5] -67.1% | [6] 6.8% | [8] -10% | [9] -16% | [10] -4.14% | [11] 0.178% | [12] -32.7% | [14] -30.7% | [15] -100% | [16] -32.3% | [17] -71.5%

COc1ccc2c(c1)[n+](=O)c(C(=O)/C=C/c1cc(OC)c(OC)c(OC)c1)c(C)n2[O-]
active: [7] -63.6% | [14] -27.6%
inactive: [1] 57.2% | [2] 61% | [3] 71.5% | [18] 120% | [19] 65.9% | [5] 105% | [6] 77.1% | [8] 13.2% | [9] 29.5% | [10] 32.3% | [20] 57.4% | [11] 102% | [12] 72.3% | [13] 82.3% | [15] 102% | [16] 63.4% | [17] 73%

O=C1OC(Oc2ccccc2)(c2ccccc2)c2ccccc21 (stereo not given)
inactive: [1] 104% | [2] 133% | [3] 110% | [18] 109% | [19] 102% | [5] 87.4% | [6] 79.9% | [7] 103% | [8] 76% | [9] 79.1% | [20] 102% | [11] 99.6% | [13] 106% | [14] 107% | [15] 97% | [16] 101% | [17] 100%

COc1cc(/C=C/C(=O)CC(=O)/C=C/c2ccc(OC(=O)C3C4CC5CC(C4)CC3C5)c(OC)c2)ccc1OC(=O)C1C2CC3CC(C2)CC1C3 (stereo not given)
inactive: [1] 93.1% | [2] 109% | [3] 108% | [18] 96.9% | [19] 144% | [5] 99.6% | [6] 109% | [7] 89.8% | [8] 103% | [10] 112% | [20] 97.2% | [11] 87.2% | [12] 105% | [13] 110% | [14] 33.3% | [15] 118% | [17] 107%

Cc1cc2ccccn2c1C(=O)c1ccc(C(=O)c2ccccc2)cc1
inactive: [1] 15% | [2] 91.8% | [3] 94.5% | [18] 98.7% | [19] 93% | [5] 106% | [6] 90.5% | [7] 86.6% | [8] 78.4% | [10] 82.1% | [20] 87.9% | [11] 87.8% | [12] 81.4% | [13] 111% | [15] 96% | [16] 86% | [17] 72%
active: [9] -3.06%

CCOc1cc(/C=C/C(=O)CC(=O)/C=C/c2ccc(OC(=O)CNc3nc4ccc(OC)cc4s3)c(OCC)c2)ccc1OC(=O)CNc1nc2ccc(OC)cc2s1
active: [7] 4.63% | [9] -27.3% | [10] -27.2% | [14] -26.5%
inactive: [1] 59.1% | [2] 41.7% | [3] 59% | [18] 60.5% | [19] 69.4% | [5] 75.9% | [6] 91.6% | [20] 28.6% | [11] 99% | [12] 69.5% | [13] 89.5% | [15] 77.8% | [16] 23% | [17] 82.3%

CN(C)c1ccc(-n2nc3ccccc3n2)cc1
active: [14] -38.5%
inactive: [1] 102% | [2] 76.7% | [3] 97.2% | [18] 143% | [19] 96.1% | [5] 73.5% | [6] 96.4% | [8] 82.6% | [10] 357% | [20] 97.3% | [11] 80.3% | [12] 115% | [13] 113% | [15] 93.7% | [16] 96.4% | [17] 106%

Nc1ccccc1C#Cc1ccccc1C#Cc1ccc(OCCCCCCOc2ccc(C#Cc3ccccc3C#Cc3ccccc3N)cc2)cc1
active: [7] -59.7% | [14] -7.54%
inactive: [1] 103% | [2] 89.3% | [3] 99.4% | [18] 141% | [19] 102% | [5] 91.6% | [6] 116% | [8] 103% | [9] 94.7% | [10] 94% | [20] 95.6% | [11] 90.7% | [12] 105% | [13] 92.5% | [15] 109% | [16] 113% | [17] 93%

COc1c(O)cc2c(c1CC=C(C)C)OC(=O)c1c(cc(O)c(CC=C(C)C)c1O)O2
inactive: [1] 55.5% | [2] 78.5% | [3] 10.4% | [18] 42% | [19] 30.2% | [5] 50.6% | [6] 116% | [7] 32.2% | [8] 20.6% | [20] 42.4% | [11] 72% | [12] 43.8% | [13] 86.7% | [14] 69.6% | [15] 34.2%
active: [9] -21.4% | [17] -13.7%

CCOC(=O)C(Br)=P(c1ccccc1)(c1ccccc1)c1ccccc1
active: [7] -40.7% | [14] -30.7%
inactive: [1] 98.8% | [2] 103% | [3] 101% | [18] 117% | [19] 104% | [5] 82.9% | [6] 109% | [8] 99.6% | [9] 90.2% | [10] 83.1% | [11] 106% | [12] 106% | [13] 102% | [15] 98% | [16] 119% | [17] 103%

C[C@@H]1C[C@@H]([C@@H](CC2CC(=O)NC(=O)C2)OC(=O)CC(=O)c2ccccc2)C(=O)[C@@H](C)C1
active: [3] 8.23% | [18] 3.61% | [19] 7.54% | [5] -2.54% | [8] 9.81% | [13] -3.27% | [14] -10.4%
inactive: [1] 12.5% | [2] 11.4% | [6] 16.7% | [7] 15.4% | [9] 31.1% | [20] 12.5% | [11] 16.8% | [12] 20.2% | [15] 19.4% | [16] 19.4% | [17] 10.3%

O=C1c2cccc(NCCN=Cc3ccccc3O)c2C(=O)c2c(NCCN=Cc3ccccc3O)cccc21
inactive: [1] 46.5% | [2] 39.8% | [3] 44.5% | [18] 22.5% | [19] 15.4% | [5] 27.6% | [6] 50.7% | [8] 15% | [20] 17% | [11] 15.9% | [13] 29% | [15] 11.1% | [17] 93.9%
active: [7] 3.44% | [9] -20.9% | [10] -9.08% | [12] 2.43% | [16] 4.31%

Cn1cc(NC(=O)Nc2cc(C(=O)O)n(C)c2)cc1C(=O)O
inactive: [1] 97.8% | [2] 114% | [3] 89.6% | [18] 107% | [19] 104% | [5] 99.3% | [6] 109% | [7] 103% | [8] 85.9% | [9] 86.8% | [10] 125% | [20] 94.4% | [11] 107% | [12] 99.8% | [13] 112% | [15] 102% | [16] 108% | [17] 105%

COc1cccc(N2CCN(c3cccc(C)n3)CC2)c1
active: [14] -11.8%
inactive: [1] 94% | [2] 106% | [3] 105% | [18] 123% | [19] 108% | [5] 82.4% | [6] 93.9% | [8] 101% | [10] 115% | [20] 87.1% | [11] 96.5% | [12] 116% | [13] 107% | [15] 87.5% | [16] 100% | [17] 95.5%

COc1ccc2c(c1)sc1nc(-c3ccc(Br)cc3)cn12
active: [14] -23.9%
inactive: [1] 106% | [2] 113% | [3] 104% | [18] 133% | [19] 110% | [5] 96.4% | [6] 84.4% | [7] 109% | [8] 104% | [9] 120% | [10] 112% | [20] 102% | [11] 101% | [12] 100% | [13] 117% | [15] 122% | [16] 125% | [17] 92.4%

CN1CCN(CCCOc2ccc3ncnc(Nc4ccc(OCc5cccc(F)c5)c(Cl)c4)c3c2)CC1
inactive: [2] 30.7% | [6] 26.1% | [13] 12.4% | [17] 18.3%
active: [1] -40.1% | [3] 3.1% | [18] -18% | [19] -50.7% | [5] -62.5% | [7] 2.72% | [8] -12.8% | [9] -6.49% | [10] -24.6% | [11] -59.4% | [12] -19.9% | [14] -34.9% | [15] -6.29% | [16] -19.3%
